Pf Dd2 growth – blocks in vitro growth of P. falciparum Dd2; P. falciparum Dd2 growth, SYBR Green, 72 h; Potency, µM (series often up to 28.9 µM), for the others: top-dose activity, negative = inhibition, actives largely listed as inhibitors; 120,000 compounds, 4.3% hits; active = well fitted inhibition curve with a large enough effect;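 note: plate controls were DMSO vehicle for no effect and reference drug for full effect; nearly all actives have a fitted effect of over 65% in size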
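Readout: SYBR Green fluorescence, 485 nm excitation, 535 nm emission, after ~16 h lysis at 37C. Before that, Dd2-infected red cells (2.5% hematocrit) grew 72 h with compound, 29 uM top final concentration.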
Active calls of the source: *; i = inactive; [ ] = dose if it differs, or a comment. Only a selection was taken, and hits are over-represented in it overall. Potency is the fitted concentration of half-maximal effect.

SMILES	Pf Dd2 growth
CNC(=O)Cn1nc(C2CCN(C(=O)c3cccc(F)c3)CC2)c2c1CCOC2	i[5.79 µM]
COCC1CN(C(C)=O)CC12CCN(C(=O)NCc1ccco1)CC2 (configuration not stated)	29.5%
CC(C)(C)OC(=O)N1CCC(c2c(C(=O)NCCN3CCC(Cc4ccccc4)CC3)cnn2-c2ccc(F)cc2)CC1	1.58µM*
Cc1ccc2sc(N(CCCN(C)C)C(=O)c3ccco3)nc2c1C	8.91µM*
COc1ccccc1CN1CC[C@@H]2OCC(=O)N(Cc3c[nH]c4ccccc34)[C@H]2CC1	4.47µM*
O=C(Cc1c(F)cccc1Cl)Nc1ccc2ncnc(N3CCCC3)c2c1	-20.0%
CCOC(=O)C1CCCN(c2ncnc3c2cnn3-c2ccc(C)c(Cl)c2)C1 (configuration not stated)	62.1%
Cc1cccc(C(=O)N2CCc3cc(CNS(=O)(=O)c4cccs4)ccc32)c1	i
COc1cccc(CNC(=O)CC2C(=O)NCCN2CC(C)C)c1OC (configuration not stated)	-23.4%
CCN(CC)Cc1ccc2c(c1)CN(C(=O)c1ccsc1)CCO2	-24.0%
O=C1NCc2ccccc2CC12CCN(Cc1c(Cl)cncc1Cl)C2 (configuration not stated)	-6.3%
CC(=O)N1CCN(C(=O)c2c(C)oc3c2CN(Cc2ccc(F)cc2)CC3)CC1	-1.1%
CC1=NOC2(CCN(Cc3ccccc3)C2)C1 (configuration not stated)	i
CCCOCCN1CCN(c2nc(CCN)nc3ccccc23)CC1	-11.4%
CC(C)=CC(=O)N1C[C@@H](NC(=O)Nc2ccc(F)cc2F)C[C@H]1C(=O)N[C@H](Cc1c[nH]c2ccccc12)C(N)=O	i
O=C(Nc1ccc(F)cc1)c1cccn2cncc12	15.8µM*
CC(C)c1ccc(C(C)NC(=O)CN2CCCc3nc(-c4ccccc4)ncc3C2=O)cc1 (configuration not stated)	i
CCN1CCN(c2ccc(-c3nc(CCCc4ccccc4)no3)cn2)CC1	10µM*
COCc1cn(C[C@H]2C[C@@H](NC(=O)c3cc(C)on3)[C@H](O)[C@@H]2O)nn1	3.4%[44.1 µM]
CC1=C[C@@H](CNC(=O)CC2(CC(=O)O)CCCC2)[C@H](C(C)C)C[C@H]1Cc1nc2ccc(C)cc2[nH]1	-11.7%
COc1cccc(S(=O)(=O)N2CCn3c(nnc3-c3ccncc3)C2)c1	10.2%
CN1CCN(Cc2cnn(-c3cccc(Cl)c3)c2)CC1CCO (configuration not stated)	14.1µM*
Clc1ccc(CNc2nc3ccccc3c3nc(-c4cccnc4)nn23)cc1	28.9%
C[C@]1(O)CCN(C(=O)c2cc(-c3ccsc3)n[nH]2)C[C@@H]1O	-9.3%
Cc1noc(C)c1-c1cc2cc(C(C)C)oc2c(NC(C)C)n1	-9.7%[44.1 µM]
SMILES	Pf Dd2 growth
COc1cccc(CN2CC[C@H](c3nnc(-c4ccco4)o3)C2)c1	i
CCC(=O)Oc1c(Sc2ccc(Cl)cc2)c(C)nn1-c1ccccc1	-21.9%
COCCN1C(=O)c2ccccc2C(C(=O)NCc2ccc(OC)cc2)C12CCCC2 (configuration not stated)	-12.7%
CC(=O)NC1(C)CN(Cc2ccc(-c3cccc(C(F)(F)F)c3)s2)C1	7.08µM*
COc1ccc(CN2Cc3cc(NC(=O)Cc4ccc(F)cc4)ccc3OCC2=O)c(OC)c1	i
O=C(NCc1nc(-c2ncccn2)no1)C1CCCN(Cc2ccco2)C1 (configuration not stated)	-7.0%
Cc1ccc(C2=Nc3ccccc3N(CC(=O)Nc3cccc(F)c3)C(=O)C2)cc1C	8.91µM*
O=C(NCCc1cnc[nH]1)C1CCN(C2CCCCC2)CC1	i
CN1CC2(CCCN(C(=O)CCc3ccccc3Cl)CC2)OC1=O (configuration not stated)	-4.3%
C[S+](=O)([O-])N1Cc2ccccc2CC2(CCN(Cc3ccccn3)CC2)C1	-19.3%
Cn1c(=O)c2ccnn2c2ccc(C(=O)NCC3CCN(Cc4ccccc4F)CC3)cc21	-18.6%
O=C1NCCC[C@@H]1NC(=O)[C@@H]1CN(C(=O)c2cccc(F)c2)CCN1C(=O)c1cccc(F)c1	2.1%
COc1ccc(NC(=O)C2CCN(c3cc(C(F)(F)F)ncn3)CC2)cc1OC	11.2µM*
O=C(NCCc1csc(-c2cccnc2)n1)C1NCCc2[nH]cnc21 (configuration not stated)	-14.4%
CC(C)CCNC(=O)N1CCCC(Cn2c(C3CC3)nc3cccnc32)C1 (configuration not stated)	i
Cc1ccn(CC(=O)N2C[C@@H](COCC3CC3)[C@H](c3ccccn3)C2)n1	8.9%
Cc1ccc(NC(=O)Cn2ccn3nc(-c4ccc(F)cc4)c(CO)c3c2=O)cc1Cl	i
CCOc1cc(C2Sc3ccccc3NC3=C2C(=O)c2ccccc23)ccc1O (configuration not stated)	11.2µM*
CC(Cn1cccn1)C(=O)N1CCc2onc(-c3ccc(F)c(F)c3)c2C1 (configuration not stated)	-16.1%
CCc1noc(-c2cn(C3CCN(C(=O)c4ccc5c(c4)OCO5)C3)nn2)n1 (configuration not stated)	i
O=C(NCc1ccc2c(c1)CCN2C(=O)c1ccc(F)cc1)c1ccc(Br)o1	11.2µM*
Cc1ccn2c(Nc3ccc(C(C)C)cc3)c(-c3cccnc3)nc2c1	11.2µM*
CC(C)NC[C@H]1O[C@H](Cc2cc(CN(C)Cc3ccccc3)on2)CC[C@@H]1O	11.2µM*
O=C(N[C@H]1C[C@H]2C(=O)NC[C@@H](CCC(=O)N3CCCCC3)N2C1)c1ccc(F)c(Cl)c1	-5.2%
O=C(N[C@@H]1CN(C2CCC2)C[C@H]1CO)c1cnccn1	-3.8%
SMILES	Pf Dd2 growth
CCNC(=O)CCc1c(C)nn(-c2ccc(F)cc2)c1Oc1ccccc1	-21.0%
Cc1ncsc1CCCNc1nc(-c2ccccn2)nc2c1CCNCC2	i
COc1ccc(CN2CCC3(CN[S+](=O)([O-])c4ccccc4N3)C2)cc1 (configuration not stated)	i
O=C(NCC(c1cccnc1)N1CCOCC1)C(=O)Nc1cccc(Cl)c1 (configuration not stated)	-15.4%
CCC(=O)N1CCc2cc(CNC(=O)c3ccc(C#N)cc3)ccc21	65.2%
CS(=O)(=O)c1ccc(CC(=O)N2CCc3nn(CC#N)c(=O)n3CC2)cc1	16.4%
CCCN1CCCCC12Cc1ccccc1CN(C(=O)CCCC(=O)O)C2 (configuration not stated)	4.9%
Cc1ccccc1CNC(=O)C1CCN(c2nnc(C)c3c(C)n(-c4ccccc4)nc23)CC1	i
Cc1noc(C)c1CCNC(=O)CCc1ccc2c(c1)CN(S(C)(=O)=O)CCO2	2.9%
COc1ccc(CCNC(=O)c2c(C)noc2-c2ccc(OC(F)(F)F)cc2)cc1OC	i
Cc1ccc(C)c(NC(=O)CN2C(=O)NC3(CCC(C)CC3)C2=O)c1 (configuration not stated)	-17.9%
CC(=O)N1CC2(Cc3ccccc31)CN(C(=O)c1ccc(C(F)(F)F)cc1)C2	-27.7%
Cc1ccc(N2CC(c3noc(-c4cc(F)ccc4Cl)n3)CC2=O)cc1 (configuration not stated)	32.0%
Cc1cc(C(F)(F)F)nn1CC(=O)N1CCCCCCNC(=O)CC1	-16.6%
COc1cccc(C(=O)Nc2ccc(NC(=O)c3ccc(C(C)(C)C)cc3)cc2)c1	i

Compound activity from PubChem BioAssay.
